Screens: PubChem, National Center for Advancing Translational Sciences (NCATS)
Cruzain noTriton = qHTS Assay for Promiscuous and Specific Inhibitors of Cruzain (without detergent); Potency, µM, for inactives: max response, negative = inhibition, most hits filed as inhibitors; purified cruzain, Z-FR-AMC fluorescence, no detergent; AID 1476, 2009; 2.3% of 200,000 active; Cruzipain (Trypanosoma cruzi), P25779;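 further: plate controls were enzyme without inhibitor for no effect and buffer without enzyme for full effect; nearly all actives have a fitted effect of over 40% in size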
Target sequence (P25779 123-467 limits assumed): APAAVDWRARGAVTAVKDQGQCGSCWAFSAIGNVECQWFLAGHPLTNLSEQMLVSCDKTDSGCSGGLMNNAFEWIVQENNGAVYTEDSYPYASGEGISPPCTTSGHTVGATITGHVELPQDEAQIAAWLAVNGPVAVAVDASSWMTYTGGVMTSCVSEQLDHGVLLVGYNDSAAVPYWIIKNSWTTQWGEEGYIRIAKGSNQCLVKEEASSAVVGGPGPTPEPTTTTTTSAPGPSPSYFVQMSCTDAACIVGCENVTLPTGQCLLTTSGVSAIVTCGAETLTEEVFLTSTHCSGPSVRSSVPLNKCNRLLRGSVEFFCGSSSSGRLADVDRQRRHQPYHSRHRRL
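Purified cruzain at 1.5 nM, pre-incubated 15 min with compound at room temperature in 100 mM sodium acetate pH 5.5, 5 mM DTT, 0.00005% Triton X-100. Reaction started with 2 uM Z-FR-AMC; AMC fluorescence increase over 60 s gives rate.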
Cruzain inh Det = qHTS Assay for Promiscuous and Specific Inhibitors of Cruzain (with detergent); Cruzipain (Trypanosoma cruzi), P25779; purified cruzain, Z-FR-AMC fluorescence, 0.01% Triton; Potency, µM, for the others: max response, negative = inhibition, hits mostly inhibitors; 0.43% of 200,000 active;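 further: plate controls were neutral wells for no effect and buffer without enzyme for full effect; nearly all actives have a fitted effect of over 40% in size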
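Purified cruzain (1.5 nM final) was preincubated with compounds for 15 min at room temperature in 100 mM sodium acetate pH 5.5, 5 mM DTT, 0.01% Triton X-100. Reaction started with 2 uM Z-FR-AMC; AMC fluorescence change over 60 s gave activity.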
Starred values were filed as active, the others as inactive. In the library only some 2.5% were active in any assay of this set; here they are far more common. The call rests on the fitted dose curve; in most records, active means well fitted curve in the direction sought with a large enough effect; inconclusive means small, poorly fitted or top-dose-only effect, or another doubt; inactive means no such curve, though single readings can be large; an effect the other way counts as inactive or inconclusive. Potency means the concentration at half of the fitted maximal effect.

How did CCCCNC(=O)CN1C(=O)c2c(c3ccccc3n2C)C1c1ccc(OC)cc1 (stereo not drawn) do in these assays?
Cruzain noTriton: inconclusive; Cruzain inh Det: -7%

How did CCN=C(Nc1ccc2c(c1)OCO2)SC1CC(=O)N(c2ccccc2F)C1=O (stereo not drawn) do in these assays?
Cruzain noTriton: -8%; Cruzain inh Det: -4%

How did OCC1=CC[N+]2(Cc3ccccc3)CCC(O)[C@@H]12 (stereo partly drawn) do in these assays?
Cruzain noTriton: -6%; Cruzain inh Det: 2%

What do the screens show for `Cc1cc(C(=O)COC(=O)CC2Sc3ccccc3NC2=O)c(C)n1-c1ccc(Br)cc1` (stereo not drawn)?
Cruzain noTriton: 4µM*; Cruzain inh Det: 2%

How did Oc1[nH]c(=S)sc1/C=C1\C(c2ccccc2)=Nc2ccccc21 do in these assays?
Cruzain noTriton: 25µM*; Cruzain inh Det: -9%

How did N#Cc1c(-c2ccccc2)cc(C2CC2)nc1SCC(=O)c1cccs1 do in these assays?
Cruzain noTriton: inconclusive; Cruzain inh Det: 1%

What do the screens show for `Cc1ccc(NC(=O)c2noc3c2CC(C(C)(C)C)CC3)cc1` (stereo not drawn)?
Cruzain noTriton: 13µM*; Cruzain inh Det: 5%

Results for COC(=O)c1c(NC(=O)c2ccc(S(=O)(=O)N3CCCCC3)cc2)sc2c1CCN(C)C2 ?
Cruzain noTriton: -3%; Cruzain inh Det: -4%

How did CN(Cc1ccccc1)S(=O)(=O)c1ccc(OCC(=O)Nc2cccc([N+](=O)[O-])c2)cc1 do in these assays?
Cruzain noTriton: -21%; Cruzain inh Det: -3%

How did S=C(Nc1ccc(Oc2ccccc2)cc1)NC1CCCCCC1 do in these assays?
Cruzain noTriton: 5%; Cruzain inh Det: -5%

Results for Cc1cccc(C)c1NC(=O)CSc1nnc(-c2ccco2)c(-c2ccco2)n1 ?
Cruzain noTriton: -18%; Cruzain inh Det: inconclusive

What do the screens show for `O=C(NCc1ccccc1)c1ccc2nccnc2c1`?
Cruzain noTriton: 10%; Cruzain inh Det: 1%

Results for Cc1cc(C)cc(-n2c(C)cc(/C=N/NC(=O)c3cccc([N+](=O)[O-])c3C)c2C)c1 ?
Cruzain noTriton: inconclusive; Cruzain inh Det: -4%

What do the screens show for `CCOC(=O)c1ccc(NC(=O)c2ccc3c(c2)c(C)c(C)n3Cc2ccc(F)cc2)cc1`?
Cruzain noTriton: 7.9µM*; Cruzain inh Det: 1%

What do the screens show for `O=C(NCCO)c1ccc(Cl)c(Cl)c1`?
Cruzain noTriton: -3%; Cruzain inh Det: 3%

How did Cc1ccc(NC(=O)C2CC(=O)N/C(=N/N=C/c3ccco3)S2)cc1C (stereo not drawn) do in these assays?
Cruzain noTriton: 13µM*; Cruzain inh Det: -3%

Results for Cc1ccc(NC(=S)N(Cc2cccs2)Cc2cc3cccc(C)c3[nH]c2=O)cc1 ?
Cruzain noTriton: 16µM*; Cruzain inh Det: -3%

How did COc1cccc(CN2C(=O)C3(SCC(=O)N3c3ccc(C(C)C)cc3)c3ccccc32)c1 (stereo not drawn) do in these assays?
Cruzain noTriton: inconclusive; Cruzain inh Det: -6%

How did Cc1ccc(-c2nc(NC(=O)CSc3cc(C)c4ccccc4n3)ns2)cc1 do in these assays?
Cruzain noTriton: inconclusive; Cruzain inh Det: -2%

Results for CCN(CC)c1ccccc1 ?
Cruzain noTriton: -6%; Cruzain inh Det: -1%

Results for COc1cc(C2C(=O)N(C3CCCCCC3)CC(=O)N2CCc2ccccc2)ccc1OC(C)C (stereo not drawn) ?
Cruzain noTriton: 9%; Cruzain inh Det: 0%

What do the screens show for `CCOC(=O)N1CCc2c(sc3c2c(=O)n(-c2ccccc2)c(=O)n3CC(=O)Nc2ccc(OC)cc2OC)C1`?
Cruzain noTriton: 2%; Cruzain inh Det: 0%

What do the screens show for `CC(=O)c1cccc(NC(=O)C2CCN(S(=O)(=O)c3ccc(F)cc3)CC2)c1`?
Cruzain noTriton: -11%; Cruzain inh Det: 2%

How did CC(=O)[C@H](CC(C)C)NC(=O)[C@@H](CC(C)C)NC(=O)[C@H](CC(C)C)NC(=O)OCc1ccccc1 do in these assays?
Cruzain noTriton: 0.013µM*; Cruzain inh Det: 0.0035µM*

How did Cc1ccc(C(=O)NCc2ccccc2)cc1NC(=O)c1nsc2ccccc12 do in these assays?
Cruzain noTriton: inconclusive; Cruzain inh Det: -2%

How did COc1ccc(C)cc1N(C(=O)c1ccccc1)c1nc2ccccc2s1 do in these assays?
Cruzain noTriton: inconclusive; Cruzain inh Det: -4%

Results for CCOC(=O)c1cccc(Nc2ccc3cc(S(=O)(=O)N4CCCCC4)ccc3n2)c1 ?
Cruzain noTriton: 25µM*; Cruzain inh Det: -4%

How did N#CC1=C2N=C(N)c3c(sc4c3CCCCC4)N2C2=C(C(=O)CCC2)C1c1ccccc1 (stereo not drawn) do in these assays?
Cruzain noTriton: 25µM*; Cruzain inh Det: -1%

What do the screens show for `CCOc1ccccc1Nc1nc(-c2sc(NC(=O)c3cccc(Cl)c3)nc2C)cs1`?
Cruzain noTriton: 6.3µM*; Cruzain inh Det: 0%

What do the screens show for `COc1ccc2[nH]cc(CCNc3nc(-c4ccccc4OC)nc4ccccc34)c2c1`?
Cruzain noTriton: -10%; Cruzain inh Det: 1%

How did Cc1cccc(NC(=S)NC(=O)c2cc(-c3ccccc3)nc3ccccc23)c1 do in these assays?
Cruzain noTriton: 20µM*; Cruzain inh Det: 8%

Results for CCOC(=O)c1c(-c2ccc(C)o2)csc1NC(=O)CSc1nnc(C)s1 ?
Cruzain noTriton: inconclusive; Cruzain inh Det: -7%

How did Cc1ccc(C(=O)Oc2coc(CSc3nnc(NC(=O)c4cccs4)s3)cc2=O)cc1 do in these assays?
Cruzain noTriton: 25µM*; Cruzain inh Det: -1%

How did COc1ccc(C(=O)NCC(=O)OCC(=O)c2ccc3c(c2)OCCO3)cc1 do in these assays?
Cruzain noTriton: 13µM*; Cruzain inh Det: 16µM*

Results for Cc1ccccc1NC(=O)CSc1nc(N)c(C#N)cc1C#N ?
Cruzain noTriton: -11%; Cruzain inh Det: 5%

What do the screens show for `Cc1nc2cc(C(=O)OCC(=O)NC34CC5CC(CC(C5)C3)C4)ccc2n1-c1ccccc1`?
Cruzain noTriton: -10%; Cruzain inh Det: -7%

How did COc1cc(C)ccc1OCCSc1nc(-c2cccc(C)c2)nc2cc(=O)[nH]n12 do in these assays?
Cruzain noTriton: 3%; Cruzain inh Det: 1%

Results for Cc1ccc(S(=O)(=O)N2CCc3cc(C(=O)NCCc4ccccc4)ccc32)cc1 ?
Cruzain noTriton: 2%; Cruzain inh Det: 0%

What do the screens show for `Cc1ccc(OCCn2c(-c3ccc(Br)cc3)nc3ccccc3c2=O)cc1C`?
Cruzain noTriton: 5%; Cruzain inh Det: -1%

What do the screens show for `COc1ccc(C(=O)c2ccc(Cl)cc2)cc1`?
Cruzain noTriton: 6%; Cruzain inh Det: -3%

What do the screens show for `Cc1cc(NC(=O)CSc2nc3c(sc4ccccc43)c(=O)n2CCc2ccccc2)n[nH]1`?
Cruzain noTriton: 7.9µM*; Cruzain inh Det: 8%

What do the screens show for `CCOc1cccc(-c2nnc3sc(-c4cc(OC)c(OC)cc4OC)nn23)c1`?
Cruzain noTriton: 0%; Cruzain inh Det: -4%

Results for Cc1ccn2c(Nc3c(C)cccc3C)c(-c3ccc(Cl)s3)nc2c1 ?
Cruzain noTriton: 10µM*; Cruzain inh Det: -12%

What do the screens show for `Cc1ccc(OCCCN(C)C)c(Br)c1`?
Cruzain noTriton: 3%; Cruzain inh Det: 2%
